Measured values taken from PubChem BioAssay (NCI).
About 83,000 compounds went through this panel and 20% of them were active in at least one assay; those are over-represented in the sample as a whole.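 Cell lines were cultured in 96-well plates, exposed to a single compound concentration, and assessed for percent growth 48 hours later.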 Unmarked numbers belong to inactive results. Calls of active or inactive are those of the source. The calls were made as follows: active = growth percent below 10; inactive = the rest.

How the values were obtained:
Assay in all cases: NCI-60 one-dose screen, 48 h (100 = growth as untreated, 0 = no growth, -100 = all killed)
DU-145 prostate = details: 10 µM unless noted
K-562 leukemia = details: 10 µM unless noted
MALME-3M melanoma = details: 10 µM unless noted
MDA-MB-231 breast = details: 10 µM unless noted
RXF 393 renal = details: 10 µM unless noted
SF-268 CNS = details: 10 µM unless noted
SF-295 CNS = details: 10 µM unless noted
SF-539 CNS = details: 10 µM unless noted
UACC-257 melanoma = details: 10 µM unless noted
HCT-15 colon = details: 10 µM unless noted
SNB-75 CNS = details: 10 µM
SNB-19 CNS = details: 10 µM unless noted
U251 CNS = details: 10 µM unless noted
PC-3 prostate = details: 10 µM unless noted
UACC-62 melanoma = details: 10 µM unless noted
LOX IMVI melanoma = details: 10 µM unless noted
SK-MEL-28 melanoma = details: 10 µM unless noted
M14 melanoma = details: 10 µM unless noted
HT29 colon = details: 10 µM unless noted
SK-MEL-5 melanoma = details: 10 µM unless noted

Compound	growth (DU-145 prostate)	growth (K-562 leukemia)	growth (MALME-3M melanoma)	growth (MDA-MB-231 breast)	growth (RXF 393 renal)	growth (SF-268 CNS)	growth (SF-295 CNS)	growth (SF-539 CNS)	growth (UACC-257 melanoma)	growth (HCT-15 colon)	growth (SNB-75 CNS)	growth (SNB-19 CNS)	growth (U251 CNS)	growth (PC-3 prostate)	growth (UACC-62 melanoma)	growth (LOX IMVI melanoma)	growth (SK-MEL-28 melanoma)	growth (M14 melanoma)	growth (HT29 colon)	growth (SK-MEL-5 melanoma)
COc1cc2c(cc1OCCCCCn1c3ccccc3c3ccccc31)N=C[C@@H]1CCCN1C2=O	-53.3% (active)	-21.1% (active)	-64.7% (active)	-87.1% (active)	-80.7% (active)	-59.9% (active)	11.7%	-85.8% (active)	-55.4% (active)	-74.3% (active)	-11.3% (active)	-49.9% (active)	-58% (active)	-41.8% (active)	-90.3% (active)	-64.8% (active)	-78.8% (active)			
CN1CCN(CCCOc2ccc3nc(Nc4ccc(Cl)c(C(F)(F)F)c4)ccc3c2)CC1	54.1%	-28.2% (active)	55.9%	-12.9% (active)	58.8%	59.7%	56%	47%				66%	23.3%	40.6%		-83.7% (active)		-11.6% (active)	-37.5% (active)	76.9%
COc1cc(Cn2cc3c(c2)-c2oncc2CC3)cc(OC)c1OC	-11% (active)	12%	56.5%	28.9%	46.1%	18.4%	-3.52% (active)		81.2%	16.3%	45.5%	34.9%	17.2%	38.4%	41.9%	9.46% (active)	59.9%	10.7%		-36% (active)
COc1ccc(/C=C/c2c(C(C)=O)c(C)nc3ccccc23)cc1	97.7%	52.4%	101%	82.8%	86.6%	97.5%	85.3%		64.7%	95.8%		82.1%	94.8%	76.1%	52.4%	96.6%		99.2%	80.1%	
CC(C)c1ccc2occ(C=C3C(=O)NC(=O)NC3=O)c(=O)c2c1	109%	72.7%	93.7%	98.9%	87.4%	89.3%	119%	121%	96.1%			81%	74.3%	92%	82.1%	87.4%	99.8%	91.3%		
C=CCn1c2ccccc2c2c3c(c4c5ccccc5n(CC=C)c4c21)C(=O)N(O)C3=O	24.9%	27.3%	96.1%	39.4%	42.2%	33.7%	16.2%	2.86% (active)		35.5%		36.1%	11.5%	21.8%		-81.2% (active)		17.2%	19.2%	-48.5% (active)
COc1cc(C2CC(c3ccc4c(c3)OCO4)=NN2C(C)=O)cc(OC)c1OC (configuration not stated)	13.7%	18.2%	23.3%	61.3%	7.22% (active)	52.7%	-7.31% (active)		66.5%	40.4%	-12.1% (active)	47.6%	28.2%	43.8%	46.2%	35.7%	52.7%	29.3%		11.7%
COc1ccc(C2=CC(c3cc(OC)c(OC)c(OC)c3)NC(=O)N2)cc1OC (configuration not stated)	-17.1% (active)	10.6%	11.2%	21.8%	0.616% (active)	32.2%	6.53% (active)		57.2%	27.5%	2.17% (active)	38.1%	21.1%	51%	44.5%	7.04% (active)	40%	17.2%		18.5%
O=c1[nH]c(Nc2ccc(S(=O)(=O)O)cc2)nc2nc(Nc3ccc(NC(=S)Nc4ccccc4)cc3)nc(-c3ccc(O)cc3O)c12	133%	101%	98.8%	90.5%	115%	104%	121%	189%	139%	105%	96.3%	91.1%	101%	108%	91.5%	96.2%	112%		125%	114%
Cc1nn(-c2ccc(Cl)cc2)c2ncnc(N/N=C/c3cccc([N+](=O)[O-])c3)c12	68.7%	17.4%	97.2%	102%	110%	58%	101%	106%	103%	100%	99.2%	96.4%	82.3%	39%	109%	93.4%	105%		90.7%	105%
CCCN=C1NC(=O)/C(=C/c2nc(-c3ccc(OC)cc3)n3ccccc23)S1	38.9%	91.6%	95.3%	55.9%	54.6%	76.2%	124%	95.4%	110%	84.8%	96.5%	80.8%	52.9%	85.9%	93.1%	52.7%	111%		99.3%	
O=[N+]([O-])c1ccc(-c2cn(-c3ccccc3)c(-c3ccccc3)n2)cc1	109%	62.5%	141%	49.5%	65.3%	91.4%	-21.1% (active)	116%	-2.3% (active)	95.2%	70.7%	36.3%	58.6%	48.1%	83.1%	94.3%	96.7%		98.6%	128%
Clc1ccc2c(NC3CCC(NC4CCCCC4)CC3)ccnc2c1 (configuration not stated)	80.9%	0.509% (active)	34.6%	45.4%	51.2%	84.7%	60.1%	0.613% (active)	-51.5% (active)	29.6%	79.6%	81.9%	35.8%	59.2%	-31.3% (active)	35.6%	-10.5% (active)		7.7% (active)	18.6%
COc1cc(-c2nn(-c3cccc(NC(=O)Nc4ccc(Cl)c(Cl)c4)c3)cc2-c2ccncc2)ccc1Cl	20%	3.63% (active)	-19.9% (active)	-40.1% (active)	-22.8% (active)	17.9%		12.3%	-36.6% (active)	12.7%		27.2%	-6.02% (active)	-17.6% (active)	-65.1% (active)	1.38% (active)	4.96% (active)	0.293% (active)	1.12% (active)	-80% (active)
O=C(/C=C/c1cc(-c2ccc3c(c2)OCO3)n[nH]1)c1ccc2c(c1)OCO2	104%	82.6%	106%	92.4%	94.4%	93.3%	97%		96.1%		101%	72%	75.7%	74.6%	97.4%	87.6%	109%	99.6%	100%	98%
COc1cc(-c2nn(-c3cccc(NC(=O)c4ccc(Cl)c(C(F)(F)F)c4)c3)cc2-c2ccncc2)ccc1Cl	65.4%	8.65% (active)	16.8%	25.8%	-0.403% (active)	46.7%		33%	23.5%	51.7%		66%	32.5%	18.6%	32.8%	32.2%	41.6%	26.2%	50.1%	17.5%
